LASV entry inh – Lassa virus entry inhibition; Lassa virus pseudotype entry inhibition, cell reporter; Potency, µM (top dose mostly 37.9 µM), usual class: inhibitors; actives 1.2% (n = 300,000); calls by dose curve; tested in HEK293 cells; also: nearly all actives have a fitted effect of over 50% in size
Marburg entry inh – Marburg virus entry inhibition. Marburg virus pseudotyped entry inhibition, cell reporter. Potency, µM (top dose mostly 37.8 µM), usual class: inhibitors. actives 1.8% (n = 300,000). AID 540276; calls by dose curve; tested in HEK293 cells
VACV Venus inh – vaccinia inhibition (Venus reporter) | Vaccinia virus Venus reporter expression, fluorescence | actives 0.46% (n = 330,000) | Potency, µM (series often up to 36.5 µM), hits mostly inhibitors | AID 720580; calls by dose curve; tested in A549 cells; also: nearly all actives have a fitted effect of over 30% in size
Sm TGR inh – S. mansoni TGR enzyme inhibition; Q962Y6; purified TGR, DTNB reduction, TNB absorbance 405 nm; Potency, µM (top dose mostly 114 µM), hits mostly inhibitors; actives 3% (n = 360,000); AID 485364; active = well fitted inhibition curve with a large enough effect; inconclusive = small, poorly fitted or top-dose-only effect; inactive = no such curve, though single readings can be large or run the other way; also: nearly all actives have a fitted effect of over 60% in size
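Kinetic colorimetric format: TGR-catalysed, NADPH-driven DTNB reduction monitored via TNB absorbance. Enzyme dispensed at 20 nM; compound exposure 15 min at room temperature before reaction start.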
FMDV antiviral – foot and mouth disease virus antiviral activity | Potency, µM (doses to about 57.9 µM), most hits filed as inhibitors | FMDV antiviral cell-based qHTS | actives 1.2% (n = 410,000) | AID 1159524; calls by dose curve; tested in HEK293T cells; also: read-out not given here; nearly all actives have a fitted effect of over 45% in size
Vaccinia mCherry – vaccinia inhibition (mCherry reporter); Vaccinia virus mCherry reporter infection, fluorescence; actives 0.63% (n = 310,000); Potency, µM (titrated, usually from 36.5 µM), hits mostly inhibitors; AID 720579; calls by dose curve; tested in A549 cells; also: nearly all actives have a fitted effect of over 35% in size
Numbers stand for hits; i = inactive; ? = inconclusive; nt = no result given; [ ] = dose if it differs, or a comment. A selection: hits, their analogues and other compounds. The true share with any hit is near 5.4%.

SMILES	LASV entry inh	Marburg entry inh	VACV Venus inh	Sm TGR inh	FMDV antiviral	Vaccinia mCherry
CC(=O)Nc1ccc(S(=O)(=O)N(Cc2ccco2)CC2CCCO2)cc1 (stereo unspecified)	i	i	i	25.1µM	i	i
O=C(O)c1cc(-c2ccco2)nc2ccc(Br)cc12	i	i	i	0.708µM	i	i
CCn1c2ccccc2c2cc(CN3CCOc4ccc(C(O)c5cccnc5)cc4C3)ccc21 (stereo unspecified)	nt	nt	?	nt	i	i
Cc1onc(-c2ccccc2)c1C(=O)NCCN1Cc2ccccc2OC(c2ccsc2)C1 (stereo unspecified)	nt	nt	i	nt	i	i
CC1(C)CC2CC(C)(CN2S(=O)(=O)c2ccc(C(=O)Nc3cc(S(=O)(=O)N4CCOCC4)ccc3Cl)cc2)C1 (stereo unspecified)	?	?	i	i	i	i
Cc1cccc(Nc2nc(N)c([N+](=O)[O-])c(N3CCC(C)CC3)n2)c1	?	?	?	i	25µM	?
COc1ccc(CCNC(=O)C(CC(C)C)N2Cc3ccccc3C2=O)c(OC)c1OC (stereo unspecified)	i	nt	i	i	i	i
Cc1nn(-c2cccc(Cl)c2)c2nc(C(F)(F)F)[nH]c(=O)c12	i	10µM	i	i	?	i
Cc1cc(C(=O)Cn2nnc3ccccc3c2=O)c(C)n1Cc1cccs1	?	?	?	?	i	?
COc1ccc(-c2csc(NC(=O)CC(C)C)n2)cc1	13µM	?	i	i	?	i
CCOC(=O)c1ccc(NC(=O)Nc2ccc(F)cc2)cc1	?	i	i	i	i	i
COc1ccccc1CNc1nc(NCc2ccccc2OC)c2sccc2n1	nt	nt	?	nt	22.4µM	?
Nc1ccc(Oc2cccc(Oc3ccc(N)cc3)c2)cc1	?	?	i	i	10µM	i
CC(NCc1cccc(OCc2ccccc2)c1)C(O)c1ccccc1 (stereo unspecified)	nt	nt	nt	i	?	nt
CCCCC(=O)Nc1cc2nn(-c3ccc(OCC)cc3)nc2cc1C	?	?	i	i	i	i
CC(C)OC(=O)c1nn2c(C(F)(F)F)cc(-c3ccc(Br)o3)nc2c1Br	i	?	nt	20µM	i	nt
COc1ccccc1CNC(=O)COC(=O)c1cc(-c2ccco2)nc2ccccc12	?	i	i	10µM	nt	i
CCC1(c2ccccc2)CN(C)C1=O (stereo unspecified)	nt	nt	i	nt	i	i
CN(C)c1ccc(/C=N/NC(=O)CCc2c[nH]c3ccccc23)cc1	2µM	?	i	i	i	i
CCOC(=O)N1CCc2c(sc3c2c(=O)n(Cc2ccccc2)c(=O)n3CC(=O)Nc2ccccc2F)C1	i	i	i	i	i	i
C=CCc1ccc(OCCCCN2CC(C)CC(C)C2)c(OC)c1 (stereo unspecified)	?	7.1µM	i	nt	i	?
Clc1cccc(Cc2c(-c3ccco3)nc3ccc(Cl)cn23)c1	nt	nt	i	nt	39.8µM	i
COc1ccc(NC(=O)c2cccc(N3C(=O)c4cccc([N+](=O)[O-])c4C3=O)c2)cc1	nt	nt	nt	i	i	nt
COc1ccc(C)cc1Nc1ncnc2c1c(-c1ccccc1)cn2-c1ccc(C)cc1	i	nt	i	i	i	i
Cc1ccc(C(=O)Nc2cccc(-c3nc(CNC(=O)c4ccc5ccccc5n4)c(C)o3)c2)s1	nt	nt	i	nt	i	i
SMILES	LASV entry inh	Marburg entry inh	VACV Venus inh	Sm TGR inh	FMDV antiviral	Vaccinia mCherry
CCCOc1ccc(F)cc1-c1cc(C(=O)Nc2ccc(C)c(NS(C)(=O)=O)c2)[nH]n1	nt	nt	i	nt	35µM	?
CC(=O)OC1CCC2(C)C(CCC3C4CC=C(C(C)=O)C4(C)OC(=O)CC32)C1 (stereo unspecified)	nt	nt	11.2µM	nt	12.6µM	?
Cc1cc(NS(=O)(=O)c2ccc(NC(=S)NC(=O)c3ccccc3)cc2)no1	i	?	i	50.1µM	i	?
COc1ccc2c(c1)c1c(c(=O)n(-c3ccc(C)cc3)c(=O)n1CC(=O)N1CCCC1)n2C	?	nt	i	i	i	i
Cc1c(C(=O)N(C)C2CCOC2)sc2ncnc(NCc3ccc4c(c3)OCO4)c12 (stereo unspecified)	nt	nt	i	nt	i	i
CCOC(=O)c1cc(-c2ccccc2)n(CC(=O)Nc2ccc(OC)c(OC)c2)c1C	i	i	?	i	i	?
c1ccc(C2=NN(c3ccccc3)CC2)cc1	nt	nt	nt	5.01µM	i	nt
O=C(/C=C\c1ccc(-c2ccccc2)o1)c1ccccc1	?	?	i	11µM	i	i
CC(C)Cn1c(N)c(C(=O)CCl)c(=O)n(C)c1=O	i	i	i	20µM	?	i
O=c1cc(CO)oc(C(Nc2ccccn2)c2cccc(F)c2)c1O (stereo unspecified)	nt	nt	i	2.82µM	i	i
Cc1ccc2c(c1)N(C(=O)CCC(=O)N1CCN(c3ccccn3)CC1)CC(C)O2 (stereo unspecified)	nt	nt	i	i	i	i
COc1ccc(C2CC(=O)c3cnc(NC(=O)c4ccco4)nc3C2)cc1 (stereo unspecified)	i	i	i	i	i	i
O=S(=O)(N=C1C=CC(=NS(=O)(=O)c2ccccc2)c2ccccc21)c1ccccc1	nt	nt	i	nt	?	i
COC(=O)c1cc(CNC(=O)c2ccccc2)cc(NC(=O)c2ccccc2OC)c1	nt	nt	i	nt	i	i
COc1cc(C(=O)NCCCc2nc3ccccc3n2CC(C)C)cc(OC)c1OC	i	i	i	i	i	i
COc1cccc(NC(=O)C2CCCN(S(=O)(=O)c3ccc4[nH]c(=O)ccc4c3)C2)c1 (stereo unspecified)	i	nt	i	i	i	i
C=CCNCC(=O)N1N=C(c2ccc3ccccc3c2)CC1c1ccc(OC)cc1 (stereo unspecified)	i	8.9µM	?	i	i	?
CC1Sc2ccc(S(=O)(=O)N(C)Cc3ccccc3)cc2NC1=O (stereo unspecified)	?	i	i	i	28µM	i
CCCCOc1ccc(C(=O)NCCS(=O)(=O)N2CCN(c3ccccc3OC)CC2)cc1	?	nt	i	i	14µM	i
CCCCCOC(=O)Cc1c(O)c2ccccc2n(C)c1=O	i	i	nt	3.98µM	i	nt
COc1cc(C2C(C(=O)c3cccs3)=C(O)C(=O)N2CCN2CCOCC2)cc(OC)c1OC (stereo unspecified)	i	i	i	i	i	i
COc1cccc(Cc2nc3ccccc3nc2SCC(=O)N2CCCc3ccccc32)c1	i	nt	i	i	i	i
COc1ccc(COC(=O)N/N=C2\C[C@@H](O)[C@@H](O)[C@@H]3[C@@H]4C(=O)N(Cc5ccccc5)C(=O)[C@@H]4CC[C@H]23)cc1	nt	i	nt	nt	nt	nt
CCCCc1nc2c(c3c1C[C@H](C)OC3)CN(C(=O)c1ccco1)CC2	nt	i	nt	nt	nt	nt
O=C(Cn1nc2ccccc2n1)N1CCOc2ccc(CN3CCc4sccc4C3)cc2C1	nt	nt	i	nt	i	i
CC(C)Cc1nc(N2CCN(C(=O)c3ccco3)CC2)c(C#N)c2c1CCCC2	nt	nt	nt	i	?	nt
COc1cc(C(CCN2CCCC(C)C2)c2c(OC)cc(OC)c3c(-c4ccccc4)cc(=O)oc23)cc(OC)c1OC (stereo unspecified)	nt	nt	?	i	i	i

Assay outcomes (PubChem BioAssay)
